How the values were obtained:
[1] = test system: Human papillomavirus type 1a protein E7 (residues 44-93); test: HPV1a E7 fragment binders on microarrays, primary screen, biochemical, small-molecule microarray, residues 44-93, 635 nm fluorescence (AID 1108); details: small-molecule microarray binding, fluorescence 635 nm; higher = more signal;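 also: E7 fragment applied at 1 µg/mL in TBST for 1 h at 4 C; score combines spot fluorescence with its signal to noise ratio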
[2] = modulators of HCV replicon luciferase signal, primary screen, HCV replication inhibitor project, Huh7 cells, luciferase reporter (AID 1109); details: 48 h, higher = more signal;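 also: huh7 hepatoma cells harbouring a luciferase neomycin HCV replicon reporter; luciferase luminescence as measure of HCV replicon replication; test concentration not given here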
[3] = molecular target: Left-right determination factor 2 (Homo sapiens) (UniProt O00292); test: LEFTY2 binders on small-molecule microarrays, primary screen, biochemical, small-molecule microarray, 635 nm fluorescence scan (AID 1110); details: LEFTY2 binding, higher = more signal
[4] = molecular target: Calmodulin-1 (Homo sapiens) (UniProt P0DP23); test: CALM1 binders on microarrays, EGTA buffer, profiling panel, biochemical, small-molecule microarray, Cy5-labelled CALM1 (AID 1111); details: Cy5-CALM1 binding fluorescence, higher = more signal;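 also: labelled calmodulin applied in Tris saline Tween buffer holding calcium plus EGTA and DTT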
[5] = molecular target: Calmodulin-1 (Homo sapiens) (UniProt P0DP23); test: calcium-bound CALM1 binders on microarrays, profiling panel, artefact control for SMM control-protein annotation, biochemical, small-molecule microarray, Cy5-labelled CALM1, plus calcium (AID 1112); details: Cy5-CALM1 binding fluorescence, higher = more signal;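 also: score merges spot fluorescence with signal to noise from triplicate slides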
[6] = small-molecule microarray binders of probe aWnt5a, primary screen, biochemical, biotinylated probe, 635/667 nm fluorescence (AID 1113); details: higher = more signal;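 also: score merges 667 nm fluorescence intensity with signal-to-noise per printed feature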
[7] = small-molecule microarray binders of probe aShh, primary screen, biochemical, biotinylated probe, 635/667 nm fluorescence (AID 1114); details: higher = more signal;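 also: probe is biotin-labelled aShh protein from a stem cell growth factor screen; measures binding of labelled protein to compounds printed on the slide; score merges feature fluorescence at 667 nm with signal-to-noise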
[8] = small-molecule microarray binders of probe aNog, primary screen, biochemical, biotinylated probe, 635/667 nm fluorescence (AID 1115); details: higher = more signal;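 also: probe is biotinylated aNog protein used at 0.15 µg/mL for 1 h at 4 C; z-score combines 667 nm fluorescence of each spot with its signal to noise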
[9] = molecular target: Torsin-1A-interacting protein 1 (Homo sapiens) (UniProt Q5JTV8); test: LAP1 binders from COS7 cell lysate, primary screen, small-molecule microarray, 635/667 nm fluorescence (AID 1116); details: COS7-hLAP1 lysate binding, 635 nm fluorescence, higher = more signal
[10] = molecular target: Alpha-bungarotoxin (Bungarus multicinctus) (UniProt P60615); test: alpha-bungarotoxin binders on microarray, profiling panel, artefact control for SMM control protein annotation, biochemical, small-molecule microarray, Alexa647 label, 635/667 nm fluorescence (AID 1117); details: alpha-BTX-A647 binding fluorescence, higher = more signal
Alpha-bungarotoxin (Bungarus multicinctus), sequence (P60615 whole entry, looked up): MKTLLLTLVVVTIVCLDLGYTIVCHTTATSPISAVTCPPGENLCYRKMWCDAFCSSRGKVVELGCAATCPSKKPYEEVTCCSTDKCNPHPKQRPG

Torsin-1A-interacting protein 1 (Homo sapiens), sequence (Q5JTV8 whole entry, looked up): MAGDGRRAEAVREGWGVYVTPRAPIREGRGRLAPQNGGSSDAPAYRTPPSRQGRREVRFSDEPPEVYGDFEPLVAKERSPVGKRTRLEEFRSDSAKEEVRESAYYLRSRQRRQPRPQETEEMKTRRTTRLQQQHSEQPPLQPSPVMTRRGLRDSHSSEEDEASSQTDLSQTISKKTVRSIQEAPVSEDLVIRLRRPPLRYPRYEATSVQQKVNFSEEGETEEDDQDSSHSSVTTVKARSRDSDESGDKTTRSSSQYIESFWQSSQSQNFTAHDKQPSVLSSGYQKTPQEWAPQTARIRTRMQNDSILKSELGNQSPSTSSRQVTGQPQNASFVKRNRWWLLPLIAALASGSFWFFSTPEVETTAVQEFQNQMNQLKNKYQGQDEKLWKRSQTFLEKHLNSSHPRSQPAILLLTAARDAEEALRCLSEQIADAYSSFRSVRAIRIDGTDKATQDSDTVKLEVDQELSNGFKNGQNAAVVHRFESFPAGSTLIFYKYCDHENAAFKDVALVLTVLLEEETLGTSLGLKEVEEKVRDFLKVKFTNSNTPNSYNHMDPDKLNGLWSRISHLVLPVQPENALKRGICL
Left-right determination factor 2 (Homo sapiens), sequence (O00292 whole entry, looked up): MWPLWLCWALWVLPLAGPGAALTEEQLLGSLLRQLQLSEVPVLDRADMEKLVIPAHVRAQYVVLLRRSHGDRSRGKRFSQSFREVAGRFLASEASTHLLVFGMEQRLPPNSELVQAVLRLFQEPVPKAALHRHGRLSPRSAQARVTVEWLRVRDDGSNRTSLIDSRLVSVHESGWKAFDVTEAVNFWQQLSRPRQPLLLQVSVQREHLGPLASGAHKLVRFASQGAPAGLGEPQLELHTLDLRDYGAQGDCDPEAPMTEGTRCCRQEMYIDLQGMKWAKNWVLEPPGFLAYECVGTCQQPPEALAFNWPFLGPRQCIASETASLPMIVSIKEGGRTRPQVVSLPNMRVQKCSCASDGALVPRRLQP

Structure (SMILES) | composite z-score [1] | z-score [2] | composite z-score [3] | composite z-score [4] | composite z-score [5] | composite z-score [6] | composite z-score [7] | composite z-score [8] | composite z-score [9] | composite z-score [10]
CC(C)C(O)C1C=CC2C(=O)N(C)C(=O)C2N1Nc1ccccc1 (stereo not given) | 0.0819 | 0.247 | 0.163 | 0.774 | -0.473 | 0.175 | 0.679 | 1.66 | 2.27 | 1.25
C[C@H]1ON(c2ccc(C(=O)OC(C)(C)C)cc2)[C@@H](c2ccc(O)cc2)[C@@H]1C(=O)N1C(=O)OC[C@@H]1c1ccccc1 | 0.644 | -3.09 | 0.465 | 0.403 | -0.32 | -0.0977 | -0.341 | -0.383 | 0.165 | 0.413
C=C(CCCC)/C(=C/C[C@@H](OC(=O)c1ccncc1)c1cccc(OCCO)c1)c1cnc2ccccc2c1 | 1.3 | -1.96 | 0.742 | 0.185 | -0.472 | 0.0037 | -0.0035 | -0.103 | 1.49 | 2.58
Cc1ccc(S[C@]2(C(=O)NC(C)C)CC(=O)N(Cc3ccccc3C(F)(F)F)[C@@H]2c2ccc(CO)cc2I)cc1 | 0.187 | -2.54 | -0.796 | -0.301 | 0.0016 | -0.13 | -0.0769 | -0.0965 | -0.0123 | 1.65
CC(C)(C)N1CC=CC23O[C@@H]4C=CCOC(=O)[C@@H]4[C@H]2C(=O)N(CCCO)[C@@H]3C1=O (stereo not given in full) | -0.62 | 0.104 | -2.12 | -1.03 | 0.392 | -0.232 | -0.297 | -0.425 | 0.412 | -2.03
CC(C)N1CC=CC23O[C@@H]4C=CCCOC(=O)C4[C@H]2C(=O)N(CCO)[C@@H]3C1=O (stereo not given in full) | -0.478 | 0.516 | -0.289 | -0.343 | -0.348 | -0.224 | -0.282 | -0.0852 | -0.494 | -0.048
NCCCCCCNC(=O)[C@@H]1C[C@@H]2C(=O)N3CCC[C@H]3C(=O)N2[C@@H]1c1ccc(O)cc1 | 1.31 | 0.808 | 1.31 | 0.718 | 0.683 | 0.0049 | 0.0328 | -0.157 | 0.557 | 0.705
Cc1ccc(S[C@]2(C(=O)NC3CC3)CC(=O)N(Cc3ccccc3Cl)[C@@H]2c2ccc(CO)cc2I)cc1 | 1.45 | -1.57 | -0.355 | 0.156 | -0.274 | 0.109 | 0.0062 | -0.429 | 0.769 | 0.939
CCCC[C@@H]1C[C@H]1[C@@H](NC(=O)c1cccnc1)c1ccc(-c2ccccc2)cc1 | -0.447 | -1.95 | -1.99 | -0.297 | 0.742 | -0.141 | 2.01 | -0.744 | -1.2 | -0.556
COCC(=C=CC[C@H](O)c1ccc(OCCO)cc1)C[C@H](O)COCc1ccccc1 | 0.486 | -0.313 | 0.32 | -0.0904 | -0.847 | -0.0718 | -0.279 | -0.302 | 1.52 | 0.439
CC1CC/C=C\[C@H]2OC34C=CCN(CCN5CCOCC5)C(=O)[C@H]3N(CCO)C(=O)[C@@H]4C2C(=O)O1 (stereo not given in full) | -1.99 | -0.504 | -1.2 | -0.714 | -0.307 | -0.166 | -0.154 | -0.145 | 0.0159 | -1.02
COc1ccc([Si](C)(C)[C@@H]2[C@@H](CCO)O[C@]3(C(=O)N(Cc4cccc(N5C(=O)c6ccccc6Oc6ccccc65)c4)c4ccccc43)[C@H]2C)cc1 | 0.405 | -4.56 | -0.704 | 0.949 | 0.646 | -0.208 | -0.221 | -0.0641 | 0.0437 | -0.115
CCCC[C@@H]1C[C@H]1[C@@H](NC(=O)c1ccccc1)c1ccc(Cl)cc1 | -1.15 | -1.65 | -1.86 | 0.014 | 1.42 | -0.247 | -0.209 | 0.253 | 1.23 | -1.51
C[C@H]1C2=C3C(CC[C@H]4C(OCc5ccc(F)cc5C(F)(F)F)OC[C@](C)([C@@H]34)N(C(=O)OC(C)(C)C)C2)C2COC(=O)OCC21 (stereo not given in full) | 1.35 | -1.84 | -0.431 | 2.39 | 1.06 | 0.0232 | 0.26 | -0.701 | 0.908 | 0.771
CO[C@H]1O[C@H](CO)[C@@H](OC(=O)c2ccc(Br)cc2)[C@@H]2OC(=O)[C@@H](Cc3ccc4ccccc4c3)C/C=C/C[C@H](Cc3ccc4ccccc4c3)C(=O)O[C@@H]12 | 0.872 | -1.13 | -0.255 | 1.29 | -0.145 | -0.0894 | -0.16 | -0.241 | 1.22 | 0.528
NC(=O)NCC#Cc1ccc2c(c1)[C@]1(C(=O)N2)[C@H](c2ccc(O)cc2)N2[C@H](c3ccccc3)[C@H](c3ccccc3)OC(=O)[C@H]2[C@@H]1C(=O)Nc1nc2ccccc2s1 | 0.89 | -1.27 | 0.413 | 0.563 | 0.229 | 0.168 | 0.246 | 0.563 | 0.633 | 1.23
O=C1O[C@@H](c2ccccc2)[C@@H](c2ccccc2)N2[C@@H](c3ccccc3OCCO)[C@]3(C(=O)Nc4ccc(C#CCCO)cc43)[C@@H](C(=O)Nc3nc4ccccc4s3)[C@H]12 | -0.503 | -2.12 | 1.02 | 1.7 | 0.64 | -0.0572 | -0.289 | -0.523 | 0.326 | 1.82
O=C1NC(=O)C2C1C=CC(C(O)c1ccc(Br)cc1)N2Nc1ccccn1 (stereo not given) | -0.444 | 0.233 | 0.727 | -0.156 | -0.435 | 0.149 | 0.254 | 0.356 | 0.531 | 0.22
COc1ccccc1CN1C(=O)c2ccccc2[C@@H](C(=O)NC(C)C)[C@@H]1c1ccc(CO)cc1 | 0.636 | -0.861 | 0.4 | 0.301 | -0.508 | 0.236 | 0.14 | -0.637 | 0.902 | 1.06
O=C1C[C@@](C(=O)NCC(F)(F)F)(c2ccc([N+](=O)[O-])cc2)[C@@H](c2ccc(CO)cc2)N1C1CCCCC1 | 1.04 | -1.4 | 0.301 | 0.769 | -0.088 | -0.006 | 0.0898 | 0.0807 | 1.9 | 1.8
O=C1OC[C@@H](c2ccccc2)N2CC(/C=C/c3ccccc3)=CC12 (stereo not given in full) | -1.13 | -0.557 | -1.43 | -0.353 | -0.221 | -0.284 | -0.2 | -0.0118 | -0.383 | -0.273
NC(=O)N1C(=O)C2C(C1=O)C1C=C(CCCO)C2C(c2cccs2)N1Cc1cc2c(cc1Br)OCO2 (stereo not given) | 0.183 | 0.199 | -0.451 | 1.03 | 0.25 | -0.0685 | 0.147 | 0.244 | 0.333 | 1.23
CCC[C@@H]1C[C@@]1(CCC)[C@@H](NP(=O)(c1ccccc1)c1ccccc1)c1ccc(Cl)cc1 | -0.213 | -1.62 | -0.427 | -0.915 | -1.31 | -0.127 | 1.44 | -0.532 | -0.357 | -0.846
C=CC[C@]12N=C(c3ccc(OCCCO)cc3)O[C@H]1c1ccccc1N(C)C2=O | 0.871 | -1.57 | 0.0374 | 0.287 | -0.274 | 0.0169 | 0.287 | 1.99 | 1.41 | 0.707
CCOC(=O)C[C@H]1[C@H](OC(=O)c2ccc(-c3ccccc3)cc2)[C@@H](NC(=O)c2ccc3ccccc3c2)c2cc(OCCCO)ccc2N1C(=O)c1ccc2ccccc2n1 | 1.18 | -1.07 | 0.249 | 1.31 | 0.593 | -0.0445 | -0.112 | -0.324 | 0.639 | 0.0804
CC(C)(C)OC(=O)CC[C@@]1(C(=O)O)N=C(c2ccc(OCCCO)cc2)O[C@@H]1c1ccccc1CN=[N+]=[N-] | 1.31 | -2.21 | -0.677 | 1.33 | 1.09 | 0.145 | 0.218 | -0.1 | 1.24 | 2.78
